Experimental data published in PubChem BioAssay (Tox21).
Records with an inconclusive call do not appear. Entries that show only a call come without a potency. Active and inactive are the calls of the source. Calls come from the whole dose curve; as a rule, active = well fitted inhibition curve with a large enough effect in the repeat runs; inconclusive = weak or mixed curves, or effect the other way; inactive = no such curve, though single readings can be large or run the other way. Where a SMILES comes first, the peptide text is derived from it. [ ]: non-standard residue; d: D form. pGlu = O=C1CC[C@@H](C(=O)O)N1

target: Nuclear receptor subfamily 1 group I member 3 (Homo sapiens) (UniProt Q14994); experiment: qHTS assay to identify small molecule antagonists of the constitutive androstane receptor (CAR) signaling pathway (AID 1224838); details: HepG2-CYP2B6-hCAR luciferase, CITCO-stimulated, 24 h; series mostly up to 92.4 µM;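 note: HepG2 cells stably expressing hCAR with CYP2B6 luciferase reporter stimulated by CITCO; nearly all actives have a fitted effect of over 40% in size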
From the text: U.S. Tox21 Program National Center for Advancing Translational Sciences [NCATS] NIH Chemical Genomics Center [NCGC] U.S. Environmental Protection Agency [EPA] National Institutes of Environmental Health Sciences [NIEHS] National Toxicology Program [NTP] U.S. Food and Drug Administration [FDA] Tox21 Assay Overview: The constitutive androstane receptor (CAR) is a nuclear receptor which regulates multiple drug metabolizing enzymes (DMEs) and transporters. Activating CAR will generally increase the transcription and subsequent translation of CYP2B6 and CYP3A4. These two DMEs represent about 50% of the drug metabolizing potential in the body. When CAR is deactivated, the metabolizing potential in the body will decrease, subsequently increasing the toxicity in the body or lowering the therapeutic potential of a pro-drug. Recently, there have also been studies performed indicating CARs role in energy metabolism and cancer therapy. Therefore, inhibiting CARs activity could have a potential effect on diabetes and cancer. Identifying environmental toxins and compounds which modulate CAR, through the use of the Tox21 10K compound collection, will be an important step in determining the toxicity and potential therapeutic effects these factors will have on the human body.
Tox21 Assay Protocol Summary: A double-stable (hCAR and CYP2B6-2.2kb) transfected cell line, derived from human hepatoma (HepG2) cells, was utilized for the duration of the quantitative high-throughput screens. The HepG2-CYP2B6-hCAR cells suspended in DMEM culture medium supplemented with 10% FBS, 5 ug/mL blasticidin, 0.5 mg/mL geneticin, 100 U/mL penicillin and 100 ug/mL streptomycin were dispensed at 2500 cells/4 uL/well in 1536-well white solid bottom plates using a Multidrop Combi. After the assay plates were incubated at 37 C/5% CO2 for 4 hrs, 23 nL of compounds at 15 concentrations (from 5-48 columns) or positive control (from 1 to 4 columns) were transferred to the assay plates using a Pintool station. One uL of CITCO, was added using a Flying Reagent Dispenser to generate a final concentration of 50 nM CITCO inside each well. After a 24 hr incubation period at 37 C/5% CO2, four uL of ONE-Glo reagent was added into the assay plates using a Flying Reagent Dispenser. After a 30 min incubation period at room temperature, the luminescence intensity in the assay plates was measured using a ViewLux plate reader.

Sequence of Nuclear receptor subfamily 1 group I member 3 (Homo sapiens) (Q14994 whole entry, looked up): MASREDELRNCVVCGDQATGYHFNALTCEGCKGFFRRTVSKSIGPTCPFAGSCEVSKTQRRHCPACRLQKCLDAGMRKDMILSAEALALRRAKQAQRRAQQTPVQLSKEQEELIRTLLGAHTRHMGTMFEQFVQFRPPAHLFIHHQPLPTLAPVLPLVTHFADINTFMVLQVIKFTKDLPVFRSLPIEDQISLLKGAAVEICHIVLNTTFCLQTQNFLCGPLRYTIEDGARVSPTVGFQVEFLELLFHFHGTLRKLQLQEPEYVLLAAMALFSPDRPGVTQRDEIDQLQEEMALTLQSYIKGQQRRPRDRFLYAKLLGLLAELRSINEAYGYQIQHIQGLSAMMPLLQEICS

| Structure (SMILES) | Potency | activity, negative = inhibition |
| --- | --- | --- |
| [O-][n+]1cccc(CO)c1 | inactive | – |
| CC(C(=O)O)c1cccc(Oc2ccccc2)c1 (stereo not given) | inactive | – |
| CCCO[Si](OCCC)(OCCC)OCCC | inactive | – |
| CCN1CCOCC1 | inactive | – |
| Cc1onc(-c2c(Cl)cccc2Cl)c1C(=O)Cl | inactive | – |
| COc1c(N2CCNC(C)C2)c(F)cc2c(=O)c(C(=O)O)cn(C3CC3)c12 (stereo not given) | inactive | – |
| CCNC(=O)[C@@H]1CCCN1C(=O)[C@H](CCCN=C(N)N)NC(=O)[C@H](CC(C)C)NC(=O)CNC(=O)[C@H](Cc1ccc(O)cc1)NC(=O)[C@H](CO)NC(=O)[C@H](Cc1c[nH]c2ccccc12)NC(=O)[C@H](Cc1cnc[nH]1)NC(=O)[C@@H]1CCC(=O)N1 ([pGlu]HWSYGLRP-NHEt) | inactive | – |
| CCCCCCCCCCCCCCC(=O)O | inactive | – |
| CCOc1ccc2nc(S(N)(=O)=O)sc2c1 | inactive | – |
| CCCCCCCCCCCCSC | inactive | – |
| COc1ccnc(CS(=O)c2nc3cc(OC(F)F)ccc3[nH]2)c1OC (stereo not given) | inactive | – |
| NC(=O)N1c2ccccc2CC(=O)c2ccccc21 | inactive | – |
| c1ccc(CCc2ccccc2)cc1 | inactive | – |
| CNCC(O)c1ccc(O)c(O)c1 (stereo not given) | inactive | – |
| CC[N+](CC)(CC)CCOc1cccc(OCC[N+](CC)(CC)CC)c1OCC[N+](CC)(CC)CC | inactive | – |
| C[N+]1(CC2COC(c3ccccc3)(c3ccccc3)O2)CCCCC1 (stereo not given) | – | -9.35% [at 19 µM] (inactive) |
| CC1=C(C/C=C(\C)CCC[C@H](C)CCC[C@H](C)CCCC(C)C)C(=O)c2ccccc2C1=O | inactive | – |
| CC1=NS(=O)(=O)c2cc(Cl)ccc2N1 | inactive | – |
| CC(C)=CCC/C(C)=C/C#N | inactive | – |
| CCCCCCC1CCC(=O)O1 (stereo not given) | inactive | – |

| Structure (SMILES) | Potency | activity, negative = inhibition |
| --- | --- | --- |
| O=C(O)Cc1csc(-c2ccc(Cl)cc2)n1 | inactive | – |
| N[C@@H](CCC(=O)O)C(=O)O | inactive | – |
| CC(C)(C)C(=O)c1ccccc1 | inactive | – |
| CC1=NN(c2cccc(S(=O)(=O)O)c2)C(=O)C1 | inactive | – |
| CN1CC(=O)N/C1=N/C(=O)Nc1cccc(Cl)c1 | inactive | – |
| CC(=O)c1cnccn1 | inactive | – |
| CCCOC(=O)CC | inactive | – |
| C=C[Si](OC(C)=O)(OC(C)=O)OC(C)=O | inactive | – |
| O=C(CO)[C@@H](O)[C@H](O)[C@H](O)CO | inactive | – |
| CN1CCC(=C2c3ccccc3CCc3cccnc32)CC1 | inactive | – |
| O=C1NC(=O)C2CC=CCC12 (stereo not given) | inactive | – |
| CCCCc1nc(Cl)c(CO)n1Cc1ccc(-c2ccccc2-c2nn[nH]n2)cc1 | inactive | – |
| CC(COc1ccccc1)NN (stereo not given) | inactive | – |
| O=C(c1ccccc1O)c1ccccc1O | inactive | – |
| CCN(C=O)CC | inactive | – |
| CN1C(C)(C)CC(O)CC1(C)C | inactive | – |
| C[N+]12CCC(CC1)C(OC(=O)C(O)(c1ccccc1)c1ccccc1)C2 (stereo not given) | inactive | – |
| CCCCN1C=CN(C)C1 | – | 14.7% [at 19 µM] (inactive) |
| C=CCCC(=O)O | inactive | – |
| CCOC(=O)COc1cc(-n2ncc(C(F)(F)F)c(C)c2=O)c(F)cc1Cl | inactive | – |
